DT40 TDP1 no CPT = qHTS for Inhibitors of human tyrosyl-DNA phosphodiesterase 1 (TDP1): qHTS in cells in absence of CPT. DT40 Tdp1-/- hTDP1 cells, no CPT, ATP luminescence, 48 h. Potency, µM (doses to about 46.2 µM), inactives show at the top dose activity change, negative = growth inhibition, hits mostly inhibitors. 15% of 420,000 active; also: potency is read from the fitted curve at half-maximal effect; nearly all actives have a fitted effect of over 55% in size
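A cellular qHTS used chicken DT40 cells lacking endogenous Tdp1 but carrying stably transfected human TDP1. Compounds were applied without camptothecin, and cell growth kinetics were judged by ATP-dependent luminescence after ≥48 hr.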
IL1B secr inh = qHTS for Inhibitors of Inflammasome Signaling: IL-1-beta AlphaLISA Primary Screen | THP-1 LPS/ATP IL-1B secretion, AlphaLISA, 16 h; stronger effect = lower value | activity change, % at 57.5 µM | 4.7% of 360,000 active | AID 743279, 2014; in the data active = activity change below about -50%; inconclusive = mostly about -30% to -49%
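Secreted IL-1B measured by AlphaLISA bead assay after 16 h compound exposure of THP-1 cells; compounds (final up to 57.5 uM) added 1 h before LPS (250 ng/mL) and ATP (1.25 mM) stimulation; lower signal means less secretion.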
HT1080-NT tox = qHTS for induction of synthetic lethality in tumor cells producing 2HG: qHTS for the HT-1080-NT fibrosarcoma cell line. Potency, µM (highest dose often 46.1 µM), for inactives: at the highest dose activity, negative = less viability, actives largely listed as cytotoxic. AID 686970, 2013. 1.6% of 360,000 active. HT-1080-NT fibrosarcoma viability, CellTiter-Glo ATP luminescence, 48 h;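 also: NT is the 2HG producing partner of a matched IDH1 knockdown line; potency is read from the fitted curve at half-maximal effect; 0% = DMSO-treated cells and -100% = media-only wells without cells; nearly all actives have a fitted effect of over 55% in size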
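Viability by CellTiter-Glo luminescence after 48 h compound exposure at 37C of HT-1080-NT cells (750/well, RPMI, 5% FBS). % activity scaled between DMSO wells and medium-only wells, then curve-fitted and categorized by curve class.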
TDP1 cell CPT = qHTS for Inhibitors of human tyrosyl-DNA phosphodiesterase 1 (TDP1): qHTS in cells in presence of CPT. Potency, µM (highest dose often 46.2 µM), for the others: at the highest dose activity change, negative = growth inhibition, actives largely listed as inhibitors. AID 686979, 2013. chicken DT40 Tdp1-/-;hTDP1 cells + 20 nM CPT, ATP luminescence, 48 h. 12% of 420,000 active; also: potency is read from the fitted curve at half-maximal effect; nearly all actives have a fitted effect of over 55% in size
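Chicken DT40 Tdp1-/- cells stably complemented with human TDP1 were seeded at 400 cells/well in medium containing 20 nM camptothecin, exposed to pin-transferred compounds, and grown at 37 °C for at least 48 hr. Viability was read as ATP luminescence.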
HT1080 IDH1KD tx = qHTS for induction of synthetic lethality in tumor cells producing 2HG: qHTS for the HT-1080-IDH1KD cell line | HT-1080 IDH1 knockdown viability, ATP luminescence, 48 h | Potency, µM (highest dose often 46.1 µM), without a hit: top-dose activity, negative = toxicity, actives largely listed as cytotoxic | 2% of 360,000 active;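 also: potency is read from the fitted curve at half-maximal effect; 0% = DMSO wells and -100% = cell-free medium wells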
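Cytotoxicity counter-line: IDH1KD HT-1080, 48 h, CellTiter-Glo. Curves classed by r2, magnitude and activity.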
Numbers without * were called inactive. Most compounds without a hit are left out; they make up all but 19% or so of the library. Unless noted, calls follow the shape of the dose curve; as a rule, active = well fitted curve in the direction sought with a large enough effect; inconclusive = small, poorly fitted or top-dose-only effect, or another doubt; inactive = no such curve, though single readings can be large; an effect the other way counts as inactive or inconclusive. Unless noted, % is scaled to controls: 0 for no effect and ±100 for the full control effect.

What do the screens show for `CC(C)Sc1nc2sc3c(c2c2nnc(SCC(=O)NCc4ccco4)n12)CCCC3`?
DT40 TDP1 no CPT: 18µM*; IL1B secr inh: -19; HT1080-NT tox: 5%; TDP1 cell CPT: inconclusive; HT1080 IDH1KD tx: 3%

Results for COc1ccc(-c2oc(=O)c3cc(OC)c(OC)cc3c2C#C[C@]2(O)CC[C@H]3[C@@H]4CCc5cc(OC)ccc5[C@H]4CC[C@@]32C)cc1 ?
DT40 TDP1 no CPT: 16µM*; IL1B secr inh: 7; HT1080-NT tox: 2%; TDP1 cell CPT: inconclusive; HT1080 IDH1KD tx: 5%

What do the screens show for `CNC(=S)/N=C/NOCc1ccc(Cl)cc1Cl`?
DT40 TDP1 no CPT: 21µM*; IL1B secr inh: -51*; HT1080-NT tox: inconclusive; TDP1 cell CPT: inconclusive; HT1080 IDH1KD tx: inconclusive

Results for COc1ccc(N(C(=O)c2ccccc2)S(=O)(=O)c2cccs2)cc1 ?
DT40 TDP1 no CPT: 21µM*; IL1B secr inh: 8; HT1080-NT tox: 16µM*; TDP1 cell CPT: inconclusive; HT1080 IDH1KD tx: inconclusive

What do the screens show for `CCc1ccc2[nH]c(C(=O)Nc3ccc(Br)c(C)n3)cc2c1`?
DT40 TDP1 no CPT: -10%; IL1B secr inh: -1; HT1080-NT tox: -3%; TDP1 cell CPT: -21%; HT1080 IDH1KD tx: 8%

How did CN(C)CCCNC(=O)/C(=C\c1ccc(-c2ccc(Br)cc2)o1)NC(=O)c1ccccc1 do in these assays?
DT40 TDP1 no CPT: 12µM*; IL1B secr inh: inconclusive; HT1080-NT tox: inconclusive; TDP1 cell CPT: 3.7µM*; HT1080 IDH1KD tx: 23µM*

How did COc1ccc(OC)c(/C=C/C(=O)c2ccc3c(c2)OCCO3)c1 do in these assays?
DT40 TDP1 no CPT: inconclusive; IL1B secr inh: -101*; HT1080-NT tox: inconclusive; TDP1 cell CPT: inconclusive; HT1080 IDH1KD tx: inconclusive

Results for Cc1ccc(-c2ocnc2C(=O)Nc2nc(C)cs2)cc1 ?
DT40 TDP1 no CPT: -25%; IL1B secr inh: 0; HT1080-NT tox: -26%; TDP1 cell CPT: -10%; HT1080 IDH1KD tx: -1%

What do the screens show for `CCOC(=O)C1CCCN(C(=O)C2CCN(S(=O)(=O)CC)CC2)C1` (configuration not stated)?
DT40 TDP1 no CPT: -5%; IL1B secr inh: 14; HT1080-NT tox: 0%; TDP1 cell CPT: 2%; HT1080 IDH1KD tx: 7%

Results for CCOc1ccc(CCNC(=O)Cn2nc(CC)n3c(cc4c(OC)cccc43)c2=O)cc1OCC ?
DT40 TDP1 no CPT: inconclusive; TDP1 cell CPT: -17%

How did CCOC(=O)Cn1nnnc1C(CC)N(Cc1cccs1)Cc1cc2cc(C)ccc2[nH]c1=O (configuration not stated) do in these assays?
DT40 TDP1 no CPT: inconclusive; IL1B secr inh: -8; HT1080-NT tox: -2%; TDP1 cell CPT: inconclusive; HT1080 IDH1KD tx: -7%

How did COc1cc(NC(=O)c2cc3cccc(OC)c3o2)cc(C(=O)Nc2cccc(C(F)(F)F)c2)c1 do in these assays?
DT40 TDP1 no CPT: 5.2µM*; IL1B secr inh: 40; HT1080-NT tox: inconclusive; TDP1 cell CPT: 6.5µM*; HT1080 IDH1KD tx: -17%

How did Cc1cc(OCC(=O)Nc2ccc(CN3CCOCC3)cc2)ccc1Cl do in these assays?
DT40 TDP1 no CPT: inconclusive; IL1B secr inh: -51*; HT1080-NT tox: -3%; TDP1 cell CPT: -74%; HT1080 IDH1KD tx: -9%

Results for CC(CNC(=O)c1ccc(Cn2c(=O)c3cccn3c3cccnc32)cc1)c1ccccc1 (configuration not stated) ?
DT40 TDP1 no CPT: inconclusive; TDP1 cell CPT: -29%

Results for COc1cc(C(=O)N(Cc2ccccc2)c2cccc(C)c2)ccc1OCC(=O)N1CCOCC1 ?
DT40 TDP1 no CPT: 16µM*; IL1B secr inh: -17; HT1080-NT tox: 0%; TDP1 cell CPT: inconclusive; HT1080 IDH1KD tx: -3%

What do the screens show for `Cn1c2c(c(=O)n(C)c1=O)C(c1cc(Br)ccc1F)CC(=O)N2` (configuration not stated)?
DT40 TDP1 no CPT: -22%; TDP1 cell CPT: 10%

Results for COc1cccc(/C=N/Nc2ccc(S(=O)(=O)O)cc2)c1O ?
DT40 TDP1 no CPT: 5%; IL1B secr inh: 9; HT1080-NT tox: 11%; TDP1 cell CPT: 2%; HT1080 IDH1KD tx: 0%

How did COc1ccc(CC(=O)Nc2ccc(-c3noc(-c4ccccc4OC)n3)cc2)cc1 do in these assays?
DT40 TDP1 no CPT: inconclusive; IL1B secr inh: -63*; HT1080-NT tox: -25%; TDP1 cell CPT: inconclusive; HT1080 IDH1KD tx: inconclusive

What do the screens show for `COc1ccc(-c2nc(C#N)c(N3CCN(C(=O)c4ccco4)CC3)o2)cc1OC`?
DT40 TDP1 no CPT: inconclusive; IL1B secr inh: -1; HT1080-NT tox: 3%; TDP1 cell CPT: inconclusive; HT1080 IDH1KD tx: 1%

Results for O=C(CNC(=O)c1ccccc1F)N/N=C/c1cc(Br)ccc1OC(=O)/C=C/c1ccco1 ?
DT40 TDP1 no CPT: 5.2µM*; IL1B secr inh: 71; HT1080-NT tox: -41%; TDP1 cell CPT: 3.7µM*; HT1080 IDH1KD tx: 4.6µM*

Results for Cc1ccc(N(CC(O)Cn2c3ccccc3c3ccccc32)S(C)(=O)=O)cc1 (configuration not stated) ?
DT40 TDP1 no CPT: inconclusive; IL1B secr inh: -66*; HT1080-NT tox: inconclusive; TDP1 cell CPT: -20%; HT1080 IDH1KD tx: inconclusive

What do the screens show for `CCN(c1ccccc1)S(=O)(=O)c1ccc2[nH]cc(C(=O)NC3CCCCC3)c(=O)c2c1`?
DT40 TDP1 no CPT: 15µM*; TDP1 cell CPT: inconclusive

What do the screens show for `CCCNC(=O)NC(C(=O)OC)C12CC3CC(CC(C3)C1)C2` (configuration not stated)?
DT40 TDP1 no CPT: -23%; IL1B secr inh: -1; HT1080-NT tox: -1%; TDP1 cell CPT: -13%; HT1080 IDH1KD tx: 0%

Results for Cc1cccc(C)c1N(CC(O)Cn1c2ccccc2c2ccccc21)S(C)(=O)=O (configuration not stated) ?
DT40 TDP1 no CPT: inconclusive; IL1B secr inh: -22; HT1080-NT tox: inconclusive; TDP1 cell CPT: inconclusive; HT1080 IDH1KD tx: inconclusive

Results for COc1ccccc1-c1nc(C#N)c(N2CCCCCC2)o1 ?
DT40 TDP1 no CPT: -29%; IL1B secr inh: -18; HT1080-NT tox: 0%; TDP1 cell CPT: -18%; HT1080 IDH1KD tx: 3%

How did Cc1cnc(C(=O)OC(C)C(=O)NC2CCCc3ccccc32)cn1 (configuration not stated) do in these assays?
DT40 TDP1 no CPT: -4%; IL1B secr inh: 11; HT1080-NT tox: 4%; TDP1 cell CPT: 24%; HT1080 IDH1KD tx: 9%

Results for CN(C)c1ccc(CNCCC(Cc2ccccc2)c2ccco2)cc1 (configuration not stated) ?
DT40 TDP1 no CPT: 10µM*; IL1B secr inh: -99*; HT1080-NT tox: 18µM*; TDP1 cell CPT: 9.2µM*; HT1080 IDH1KD tx: 23µM*

How did COc1ccc2c(C)cc(=O)oc2c1C do in these assays?
DT40 TDP1 no CPT: -12%; IL1B secr inh: 4; HT1080-NT tox: 10%; TDP1 cell CPT: -16%; HT1080 IDH1KD tx: 6%

Source: PubChem BioAssay
